# Reference: PubChem BioAssay (Tox21)
# Where “and” joins values, the source holds several entries; their conditions need not be identical. Identical values can stand only once. Values without a mark were called inactive. Results filed as inconclusive are left out. Entries that show only a call come without a potency. Calls of active or inactive are those of the source. Unless noted, the call rests on the fitted dose curve; in most records, active means well fitted curve in the direction sought with a large enough effect in the repeat runs; inconclusive means weak or mixed curves; inactive means no such curve, though single readings can be large; an effect the other way counts as inactive or inconclusive.
# Key:
# [1] = qHTS assay for small molecule disruptors of the mitochondrial membrane potential (AID 720635); further: potency means the concentration at half of the fitted maximal effect
# Method in brief: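 Mitochondrial membrane potential tracked with Mito-MPS dye, red aggregates (ex 540/em 590 nm) against green monomers (ex 490/em 535 nm). Compound treatment 1 hr at 37C, dye 30 min in HepG2.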
# [2] = biological target: Glucocorticoid receptor (Homo sapiens) (UniProt P04150); assay: qHTS assay to identify small molecule agonists of the glucocorticoid receptor (GR) signaling pathway (AID 720691; active means well fitted activation curve with a large enough effect in the signal ratio in the repeat runs, not every such curve was filed as active; the % refers to the signal ratio)
# Method in brief: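 GR-bla HeLa cells carrying a GRE-driven beta-lactamase reporter, exposed to compounds for 18 h at 37 C. Reporter activation read as fluorescence after 2 h with LiveBLAzer B/G FRET substrate at room temperature.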
# [3] = biological target: Androgen receptor (Homo sapiens) (UniProt P10275); assay: qHTS assay to identify small molecule agonists of the androgen receptor (AR) signaling pathway using the MDA cell line (AID 743040; further: nearly all actives have a fitted effect of over 20% in size; further: potency means the concentration at half of the fitted maximal effect)
# Method in brief: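 After a 5 h incubation at 37C and 0% CO2, MDA-kb2 reporter cells were dosed with compounds in DMSO and kept 16 h under the same conditions. Luciferase activity was then read as luminescence with ONE-Glo.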
# [4] = biological target: Androgen receptor (Homo sapiens) (UniProt P10275); assay: qHTS assay to identify small molecule antagonists of the androgen receptor (AR) signaling pathway using the MDA cell line (AID 743042; further: nearly all actives have a fitted effect of over 55% in size)
# Method in brief: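 Antagonist mode: compounds plus R1881 agonist added to MDA-kb2 AR-luc cells, incubated 16 h at 37C. Luciferase reporter luminescence quantified, with multiplexed CellTiter-Fluor readout for cell viability.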
# [5] = biological target: Nuclear receptor subfamily 1 group I member 2 (Rattus norvegicus) (UniProt Q9R1A7); assay: Rat pregnane X receptor (rPXR) activation by small molecules, qHTS assay (AID 1346983); conditions: rPXR luciferase reporter cells, One-Glo luminescence, 24 h; max activation: stronger effect = higher value; further: nearly all actives have a fitted effect of over 20% in size; further: potency means the concentration at half of the fitted maximal effect
# Method in brief: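 Luminescent readout (One-Glo luciferase, 30 min room temperature) followed 24 hr compound treatment at 37 C of rPXR cells plated 2,000 per well and preincubated 5hr; qHTS format with compounds delivered in DMSO.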
# [6] = biological target: Androgen receptor (Homo sapiens) (UniProt P10275); assay: qHTS assay to identify small molecule antagonists of the androgen receptor (AR) signaling pathway (AID 743035; active means well fitted inhibition curve with a large enough effect in the signal ratio in the repeat runs, not every such curve was filed as active; the % refers to the signal ratio; further: potency means the concentration at half of the fitted maximal effect)
# Method in brief: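 HEK293 cells stably carrying UAS-beta-lactamase reporter, 2,000/well, given compounds plus R1881 agonist and incubated 16 h at 37C. LiveBLAzer B/G FRET substrate then added for 2 h at room temperature before fluorescence reading.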
# [7] = biological target: Androgen receptor (Homo sapiens) (UniProt P10275); assay: qHTS assay to identify small molecule agonists of the androgen receptor (AR) signaling pathway (AID 743036; active means well fitted activation curve with a large enough effect in the signal ratio in the repeat runs, with a control signal flat, not every such curve was filed as active; the % refers to the signal ratio)
# Method in brief: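 AR-UAS-bla HEK293 cells, plated 4 h before dosing, were treated with compound for 16 h at 37C. beta-Lactamase reporter read after 2 h with LiveBLAzer B/G FRET substrate at room temperature.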
# [8] = biological target: Estrogen receptor (Homo sapiens) (UniProt P03372); assay: qHTS assay to identify small molecule antagonists of the estrogen receptor alpha (ER-alpha) signaling pathway (AID 743069; active means well fitted curve in the direction sought with a large enough effect in the signal ratio in the repeat runs, not every such curve was filed as active; the % refers to the signal ratio)
# Method in brief: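 Compound effects are measured against 17beta-estradiol stimulation in HEK293 cells with a UAS-controlled beta-lactamase reporter for ER-alpha. Exposure lasts 18 hr at 37C; LiveBLAzer B/G FRET substrate follows for 2 hr at room temperature.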
# Sequence of Androgen receptor (Homo sapiens) (P10275 whole entry, looked up): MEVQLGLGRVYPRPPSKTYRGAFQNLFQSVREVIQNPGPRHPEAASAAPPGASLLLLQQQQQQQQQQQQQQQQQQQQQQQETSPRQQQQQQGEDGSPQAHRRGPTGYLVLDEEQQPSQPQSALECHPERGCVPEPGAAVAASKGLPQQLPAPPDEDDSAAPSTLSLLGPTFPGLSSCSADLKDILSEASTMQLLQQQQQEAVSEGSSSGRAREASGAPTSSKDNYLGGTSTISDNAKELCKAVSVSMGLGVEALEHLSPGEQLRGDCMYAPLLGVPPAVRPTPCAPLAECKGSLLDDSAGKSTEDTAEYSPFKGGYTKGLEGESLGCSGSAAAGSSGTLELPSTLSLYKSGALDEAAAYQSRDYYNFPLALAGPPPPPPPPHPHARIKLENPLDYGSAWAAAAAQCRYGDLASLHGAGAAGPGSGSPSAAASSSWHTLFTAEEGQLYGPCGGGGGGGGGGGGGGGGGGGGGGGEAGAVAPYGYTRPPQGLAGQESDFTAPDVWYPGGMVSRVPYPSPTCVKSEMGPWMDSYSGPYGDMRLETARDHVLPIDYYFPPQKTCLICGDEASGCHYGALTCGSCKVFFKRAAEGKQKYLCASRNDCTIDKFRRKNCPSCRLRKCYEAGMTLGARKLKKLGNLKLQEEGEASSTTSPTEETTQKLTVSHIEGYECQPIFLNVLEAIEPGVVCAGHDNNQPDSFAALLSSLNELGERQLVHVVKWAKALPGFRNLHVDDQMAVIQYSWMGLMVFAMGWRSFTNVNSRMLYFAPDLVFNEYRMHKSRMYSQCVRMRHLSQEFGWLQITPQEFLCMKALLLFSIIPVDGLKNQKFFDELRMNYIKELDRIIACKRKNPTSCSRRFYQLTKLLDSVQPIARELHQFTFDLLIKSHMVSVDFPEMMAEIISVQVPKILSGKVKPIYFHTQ
# Sequence of Glucocorticoid receptor (Homo sapiens) (P04150 whole entry, looked up): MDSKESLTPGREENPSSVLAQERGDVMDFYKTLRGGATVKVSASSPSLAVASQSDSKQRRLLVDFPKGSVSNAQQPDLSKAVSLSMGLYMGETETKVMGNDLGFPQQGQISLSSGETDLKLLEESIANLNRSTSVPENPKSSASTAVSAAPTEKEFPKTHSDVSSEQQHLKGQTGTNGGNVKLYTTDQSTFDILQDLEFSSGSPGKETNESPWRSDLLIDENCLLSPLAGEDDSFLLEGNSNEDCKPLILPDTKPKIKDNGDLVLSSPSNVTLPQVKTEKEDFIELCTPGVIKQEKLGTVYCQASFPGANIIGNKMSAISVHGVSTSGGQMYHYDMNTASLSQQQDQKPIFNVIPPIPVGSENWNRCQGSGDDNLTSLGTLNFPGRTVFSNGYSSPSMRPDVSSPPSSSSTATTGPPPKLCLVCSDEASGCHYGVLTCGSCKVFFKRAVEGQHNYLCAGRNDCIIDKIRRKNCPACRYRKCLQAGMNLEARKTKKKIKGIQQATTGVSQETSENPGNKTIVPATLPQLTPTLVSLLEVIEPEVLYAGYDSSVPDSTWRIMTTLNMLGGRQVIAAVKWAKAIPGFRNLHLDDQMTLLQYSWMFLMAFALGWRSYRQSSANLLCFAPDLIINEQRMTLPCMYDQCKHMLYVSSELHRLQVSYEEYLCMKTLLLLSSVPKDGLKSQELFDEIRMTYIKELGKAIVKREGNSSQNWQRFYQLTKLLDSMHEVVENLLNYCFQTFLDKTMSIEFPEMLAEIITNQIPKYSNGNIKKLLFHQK
# Sequence of Nuclear receptor subfamily 1 group I member 2 (Rattus norvegicus) (Q9R1A7 whole entry, looked up): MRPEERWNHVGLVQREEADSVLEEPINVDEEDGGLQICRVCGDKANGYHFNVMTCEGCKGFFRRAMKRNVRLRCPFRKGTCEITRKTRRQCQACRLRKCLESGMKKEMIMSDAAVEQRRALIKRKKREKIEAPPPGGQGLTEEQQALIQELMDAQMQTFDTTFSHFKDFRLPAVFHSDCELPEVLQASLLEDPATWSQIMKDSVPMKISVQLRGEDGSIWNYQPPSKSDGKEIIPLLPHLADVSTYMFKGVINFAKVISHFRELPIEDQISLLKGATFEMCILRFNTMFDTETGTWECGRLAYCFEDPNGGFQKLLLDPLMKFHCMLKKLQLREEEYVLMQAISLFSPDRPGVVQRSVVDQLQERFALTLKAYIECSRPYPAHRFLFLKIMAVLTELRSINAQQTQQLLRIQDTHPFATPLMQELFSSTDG
# Sequence of Estrogen receptor (Homo sapiens) (P03372 whole entry, looked up): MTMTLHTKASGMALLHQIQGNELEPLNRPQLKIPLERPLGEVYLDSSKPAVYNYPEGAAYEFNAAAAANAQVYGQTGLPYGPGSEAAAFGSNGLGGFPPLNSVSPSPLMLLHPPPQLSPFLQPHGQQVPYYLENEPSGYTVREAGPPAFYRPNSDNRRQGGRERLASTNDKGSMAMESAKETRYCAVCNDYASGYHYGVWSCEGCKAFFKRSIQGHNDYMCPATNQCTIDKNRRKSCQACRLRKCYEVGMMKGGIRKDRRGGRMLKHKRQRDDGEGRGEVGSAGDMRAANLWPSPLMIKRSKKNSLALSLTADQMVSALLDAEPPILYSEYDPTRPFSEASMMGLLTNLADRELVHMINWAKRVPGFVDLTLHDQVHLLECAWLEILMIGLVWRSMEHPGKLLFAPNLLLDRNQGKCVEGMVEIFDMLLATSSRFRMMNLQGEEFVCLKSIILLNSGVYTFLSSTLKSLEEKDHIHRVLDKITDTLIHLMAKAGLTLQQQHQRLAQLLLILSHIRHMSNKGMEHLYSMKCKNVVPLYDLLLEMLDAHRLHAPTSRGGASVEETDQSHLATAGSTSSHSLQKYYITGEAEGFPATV
compound,measurement,setting,value
CNC(=O)Oc1ccccc1C(=O)Nc1ccccc1,Potency,[1],5.96 µM (active)
same,Potency,[2],inactive
same,Potency,[3],inactive
same,Potency,[4],inactive
same,max activation,[5],-3.26%
CC(=O)O[C@H]1CC[C@H]2[C@@H]3CCC4=CC(=O)CCC4=C3C=C[C@]12C,Potency,[1],inactive
same,Potency,[2],inactive
same,Potency,[3],0.0017 µM (active)
same,Potency,[4],inactive
same,max activation,[5],-1.98%
CCC(=O)O[C@]1(c2ccccc2)CCN(C)C[C@H]1C,Potency,[6],inactive
same,Potency,[7],inactive
same,Potency,[3],inactive
same,Potency,[4],inactive
same,Potency,[8],inactive
same,max activation,[5],-0.104%
CCCCCCC(=O)O[C@H]1CC[C@H]2[C@@H]3CC[C@H]4CC(=O)C=C(C)[C@]4(C)[C@H]3CC[C@]12C,Potency,[2],inactive
same,max activation,[5],-2.7%
O=[N+]([O-])c1cc(I)c(O)c(I)c1,Potency,[1],13.3 µM (active)
same,Potency,[3],inactive
same,Potency,[4],inactive
same,max activation,[5],-2.81%
C=CCN1CC[C@]23c4c5ccc(O)c4O[C@H]2[C@@H](O)C=C[C@H]3[C@H]1C5,Potency,[6],inactive
same,Potency,[7],inactive
same,Potency,[3],inactive
same,Potency,[4],inactive
same,max activation,[5],-1.77%
C[N+]1([O-])[C@@H]2CC[C@H]1CC(OC(=O)C(CO)c1ccccc1)C2 (stereo partly specified),Potency,[1],inactive
same,Potency,[2],inactive
same,max activation,[5],-0.187% and -0.592%
OC[C@@H](O)[C@H]1O[C@@H]2O[C@@H](C(Cl)(Cl)Cl)O[C@@H]2[C@H]1O,Potency,[2],inactive
same,max activation,[5],-2%
CCCCCCCCCC(=O)O[C@H]1CC[C@H]2[C@@H]3CCC4=CC(=O)CC[C@]4(C)[C@H]3CC[C@]12C,Potency,[1],inactive
same,Potency,[2],inactive
same,max activation,[5],-1.38%
CC(N)Cc1ccc(O)cc1 (stereo unspecified),Potency,[2],inactive
same,max activation,[5],-0.925%
C/C(=C\c1csc(C)n1)[C@@H]1C[C@@H]2O[C@]2(C)CCC[C@H](C)[C@H](O)[C@@H](C)C(=O)C(C)(C)[C@@H](O)CC(=O)O1,Potency,[6],0.0239 µM (active)
same,Potency,[3],inactive
same,Potency,[4],inactive
same,Potency,[8],inactive
same,Potency,[5],10 µM (active)
O=C(C[C@@H]1NCCC[C@H]1O)Cn1cnc2cc(Br)c(Cl)cc2c1=O,Potency,[2],inactive
same,Potency,[8],inactive
same,max activation,[5],5.28%
CN1CCCC(=C(c2cccs2)c2cccs2)C1,Potency,[6],inactive
same,Potency,[7],inactive
same,Potency,[3],inactive
same,Potency,[4],inactive
same,Potency,[8],inactive
same,max activation,[5],-1%
COc1ccc2c(c1)C13CCCC[C@@H]1C(C2)N(C)CC3 (stereo partly specified),Potency,[1],inactive
same,Potency,[2],inactive
same,Potency,[8],inactive
same,max activation,[5],-0.312%
CCCC(C)(COC(N)=O)COC(=O)NC1CC1 (stereo unspecified),Potency,[1],inactive
same,Potency,[8],inactive
same,max activation,[5],-2.91%
O=C(CS(=O)C(c1ccccc1)c1ccccc1)NO (stereo unspecified),Potency,[1],inactive
same,Potency,[2],inactive
same,max activation,[5],-2.68%
C[C@@H]([C@H](O)c1ccccc1)N(C)C,Potency,[8],inactive
same,max activation,[5],-2.62%
CC(=O)OO,Potency,[8],inactive
same,max activation,[5],-0.773%
CCC(N)Cc1c[nH]c2ccccc12 (stereo unspecified),Potency,[1],21.1 µM (active)
same,max activation,[5],-0.551%
CCC1(CC)C(=O)NC(=O)N(C)C1=O,Potency,[2],inactive
same,Potency,[8],inactive
same,max activation,[5],-3.02%
NCC[C@H](O)C(=O)N[C@@H]1C[C@H](N)[C@@H](O[C@H]2O[C@H](CN)[C@@H](O)[C@H](O)[C@H]2N)[C@H](O[C@@H]2O[C@H](CO)[C@@H](O)[C@H]2O)[C@H]1O,Potency,[3],inactive
same,Potency,[4],inactive
same,max activation,[5],-1.3%
CC1(C)[C@H](C=C(Cl)Cl)[C@H]1C(=O)OCc1c(F)c(F)cc(F)c1F,Potency,[2],inactive
same,Potency,[8],inactive
same,max activation,[5],4.71%
CNC(C)C(O)c1ccc(O)cc1 (stereo unspecified),max activation,[5],-2.76% and -1.51%
NCC(O)c1cccc(O)c1 (stereo unspecified),Potency,[1],inactive
same,Potency,[6],inactive
same,Potency,[7],inactive
same,Potency,[3],inactive
same,Potency,[4],inactive
same,Potency,[8],inactive
C#CCN1CC(=O)N(COC(=O)C2C(C=C(C)C)C2(C)C)C1=O (stereo unspecified),Potency,[2],inactive
same,Potency,[8],inactive
same,max activation,[5],7.13%
CC(=O)Oc1ccc2c3c1O[C@H]1[C@@H](OC(C)=O)C=C[C@H]4[C@@H](C2)N(C)CC[C@@]341,Potency,[1],inactive
same,Potency,[2],inactive
same,Potency,[8],inactive
CN1c2ccccc2C(NCCCCCCC(=O)O)c2ccc(Cl)cc2S1(=O)=O (stereo unspecified),Potency,[2],inactive
same,max activation,[5],-2.51%
COC([CH2][Hg])CNC(=O)c1ccccc1OCC(=O)O (stereo unspecified),Potency,[2],inactive
same,Potency,[8],inactive
same,max activation,[5],7.87%
CCC1(c2ccccc2)C(=O)NC(=O)N(C(=O)c2ccccc2)C1=O (stereo unspecified),Potency,[1],23.7 µM (active)
same,max activation,[5],-3.53%
